Compounds without any hit were thinned out: in the full panel of roughly 83,000, 20% have a hit.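 Activity criterion: percent growth below 10, measured after cells in 96-well plates were exposed to a single compound concentration for 48 hours.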 Active and inactive are the calls of the source.
Key:
Assay in all cases: NCI-60 one-dose screen, 48 h (100 = growth as untreated, 0 = no growth, -100 = all killed)
Conditions in all cases: 10 µM
DU-145 prostate = test system: DU-145 prostate
K-562 leukemia = test system: K-562 leukemia
MALME-3M melanoma = test system: MALME-3M melanoma
MDA-MB-231 breast = test system: MDA-MB-231 breast
RXF 393 renal = test system: RXF 393 renal
SF-268 CNS = test system: SF-268 CNS
SF-295 CNS = test system: SF-295 CNS
SF-539 CNS = test system: SF-539 CNS
UACC-257 melanoma = test system: UACC-257 melanoma
M14 melanoma = test system: M14 melanoma
HCT-15 colon = test system: HCT-15 colon
HT29 colon = test system: HT29 colon
SNB-75 CNS = test system: SNB-75 CNS
SNB-19 CNS = test system: SNB-19 CNS
U251 CNS = test system: U251 CNS
PC-3 prostate = test system: PC-3 prostate
UACC-62 melanoma = test system: UACC-62 melanoma
LOX IMVI melanoma = test system: LOX IMVI melanoma
SK-MEL-28 melanoma = test system: SK-MEL-28 melanoma
SK-MEL-5 melanoma = test system: SK-MEL-5 melanoma

Measured: growth

CC(=O)Nc1ccc(CC[C@H]2CCC/C=C/[C@@H]3C[C@H](O)C[C@H]3[C@H](O)/C=C/C(=O)O2)cc1
active: MALME-3M melanoma -7.38% | MDA-MB-231 breast -88.4% | RXF 393 renal -32.1% | UACC-257 melanoma -3.78% | M14 melanoma 9.87% | HCT-15 colon 9.69% | HT29 colon -26.2% | LOX IMVI melanoma -64.9% | SK-MEL-28 melanoma 6.75%
inactive: DU-145 prostate 22.9% | K-562 leukemia 15.3% | SF-268 CNS 13.8% | SF-295 CNS 16.9% | SF-539 CNS 25.3% | SNB-75 CNS 30.3% | SNB-19 CNS 25.9% | U251 CNS 15.2% | PC-3 prostate 18.9% | UACC-62 melanoma 18.7%

COc1cc2c(cc1NC(=O)C(F)(F)F)-c1ccc(NC(=O)C(F)(F)F)cc1C2
active: SNB-75 CNS -1.06%
inactive: DU-145 prostate 93.4% | K-562 leukemia 100% | MALME-3M melanoma 83.7% | MDA-MB-231 breast 91.1% | RXF 393 renal 35.7% | SF-268 CNS 90.1% | SF-295 CNS 83.4% | SF-539 CNS 80.6% | UACC-257 melanoma 109% | M14 melanoma 113% | HCT-15 colon 106% | HT29 colon 106% | SNB-19 CNS 86.4% | PC-3 prostate 90.8% | SK-MEL-5 melanoma 90.8% | UACC-62 melanoma 92% | LOX IMVI melanoma 94.2% | SK-MEL-28 melanoma 103%

C/C=C/CSC(C)(C)C(=O)NC
inactive: DU-145 prostate 103% | K-562 leukemia 110% | MALME-3M melanoma 111% | MDA-MB-231 breast 120% | RXF 393 renal 110% | SF-268 CNS 103% | SF-295 CNS 106% | SF-539 CNS 100% | UACC-257 melanoma 92.2% | M14 melanoma 104% | HCT-15 colon 100% | HT29 colon 98.1% | SNB-75 CNS 92% | SNB-19 CNS 101% | U251 CNS 104% | PC-3 prostate 92.8% | UACC-62 melanoma 105% | LOX IMVI melanoma 97% | SK-MEL-28 melanoma 112%

CC[C@@H](C(=O)[C@@H](C)[C@@H](O)[C@H](C)[C@@H]1O[C@@H]([C@@H](CC)C(=O)N(CC)CC)CC[C@@H]1C)C1O[C@]2(C=CC(=O)[C@]3(CC[C@@](C)([C@H]4CC[C@](O)(CC)[C@H](C)O4)O3)O2)[C@H](C)C[C@@H]1C (stereo partly specified)
inactive: DU-145 prostate 68.5% | K-562 leukemia 19.3% | MDA-MB-231 breast 25.8% | RXF 393 renal 28.2% | SF-268 CNS 46.4% | SF-539 CNS 44.8% | UACC-257 melanoma 19.8% | M14 melanoma 13.6% | HCT-15 colon 11% | HT29 colon 13.1% | SNB-75 CNS 30.2% | SNB-19 CNS 23.4% | UACC-62 melanoma 13% | LOX IMVI melanoma 34.3% | SK-MEL-28 melanoma 19.5%
active: MALME-3M melanoma -27.3% | SF-295 CNS 4.86% | U251 CNS 6.72% | PC-3 prostate 7.83%

COc1ccc(NC(=O)C2CC3C=CC2C3)c([N+](=O)[O-])c1 (stereo unspecified)
inactive: DU-145 prostate 110% | K-562 leukemia 88.9% | MALME-3M melanoma 116% | MDA-MB-231 breast 93.3% | RXF 393 renal 99.8% | SF-268 CNS 102% | SF-295 CNS 95.5% | SF-539 CNS 98.6% | UACC-257 melanoma 98.1% | M14 melanoma 130% | HCT-15 colon 97.1% | HT29 colon 101% | SNB-75 CNS 91.2% | SNB-19 CNS 91.9% | U251 CNS 98.4% | PC-3 prostate 94.9% | UACC-62 melanoma 96.5% | LOX IMVI melanoma 95.3% | SK-MEL-28 melanoma 98.1%

CCN(CC)CCOc1cccc2c1C(=O)c1cccc(OCCN(CC)CC)c1C2=O
inactive: DU-145 prostate 27.1% | K-562 leukemia 27.9% | MALME-3M melanoma 52% | MDA-MB-231 breast 42.4% | RXF 393 renal 42.4% | SF-268 CNS 40.8% | SF-295 CNS 32.5% | SF-539 CNS 37.3% | UACC-257 melanoma 70.7% | M14 melanoma 35.4% | HCT-15 colon 57% | HT29 colon 13.8% | SNB-75 CNS 53.3% | SNB-19 CNS 31.8% | U251 CNS 24.8% | PC-3 prostate 32.2% | UACC-62 melanoma 56.9% | LOX IMVI melanoma 18.2% | SK-MEL-28 melanoma 82.5%

COc1ccc(-c2onc(N)c2-c2cc(OC)c3c(c2)OCO3)cc1
active: M14 melanoma -0.971% | HT29 colon 7%
inactive: DU-145 prostate 29.3% | K-562 leukemia 13% | MALME-3M melanoma 29.5% | MDA-MB-231 breast 56.7% | RXF 393 renal 24.8% | SF-268 CNS 50.1% | SF-295 CNS 14.3% | SF-539 CNS 20.1% | UACC-257 melanoma 47.5% | HCT-15 colon 23.9% | SNB-75 CNS 17.7% | SNB-19 CNS 52.8% | U251 CNS 18.6% | PC-3 prostate 61.4% | UACC-62 melanoma 42.7% | LOX IMVI melanoma 34.7% | SK-MEL-28 melanoma 47.4%

CCN(CCCNc1cc2c(c(N)c1S(=O)(=O)O)C(=O)c1ccccc1C2=O)c1ccccc1
inactive: DU-145 prostate 124% | K-562 leukemia 101% | MALME-3M melanoma 97% | MDA-MB-231 breast 88.9% | RXF 393 renal 108% | SF-268 CNS 109% | SF-295 CNS 111% | SF-539 CNS 98.4% | UACC-257 melanoma 102% | M14 melanoma 98.3% | HCT-15 colon 107% | HT29 colon 104% | SNB-75 CNS 88.3% | SNB-19 CNS 95.1% | PC-3 prostate 87.1% | SK-MEL-5 melanoma 95.2% | UACC-62 melanoma 92.1% | LOX IMVI melanoma 94.7% | SK-MEL-28 melanoma 102%

O=C1/C=C/[C@@H](O)[C@@H]2C[C@@H](O)C[C@H]2/C=C/CCC[C@H](CCc2ccc(NC(=S)Nc3ccc4c(c3)C(=O)OC43c4ccc(O)cc4Oc4cc(O)ccc43)cc2)O1
active: MALME-3M melanoma -1.26% | MDA-MB-231 breast -88.7% | RXF 393 renal -30.2% | UACC-257 melanoma 0.525% | HCT-15 colon 3.98% | HT29 colon 1.54% | LOX IMVI melanoma -51.4% | SK-MEL-28 melanoma 9.95%
inactive: DU-145 prostate 17.4% | K-562 leukemia 13.5% | SF-268 CNS 12.8% | SF-295 CNS 22.2% | SF-539 CNS 29.4% | M14 melanoma 10.9% | SNB-75 CNS 48.9% | SNB-19 CNS 34.1% | U251 CNS 20% | PC-3 prostate 23.3% | UACC-62 melanoma 16.3%

O=C(Nc1nc(-c2ccccc2)nc2c1sc(=S)n2-c1ccccc1)C(F)(F)F
inactive: DU-145 prostate 99.6% | K-562 leukemia 79.4% | MALME-3M melanoma 124% | MDA-MB-231 breast 89.7% | RXF 393 renal 98% | SF-268 CNS 98.4% | SF-295 CNS 88.4% | SF-539 CNS 96.5% | UACC-257 melanoma 82.9% | M14 melanoma 101% | HCT-15 colon 88.4% | HT29 colon 94.8% | SNB-75 CNS 96.5% | SNB-19 CNS 105% | U251 CNS 90.6% | PC-3 prostate 79.5% | UACC-62 melanoma 86% | LOX IMVI melanoma 84.4% | SK-MEL-28 melanoma 104%

CCOC(=O)C1=CSC2=NC3=C(CCC/C3=C\c3cc(OC)c(OC)c(OC)c3)C(c3cc(OC)c(OC)c(OC)c3)N12 (stereo unspecified)
inactive: K-562 leukemia 38.7% | MALME-3M melanoma 74.6% | MDA-MB-231 breast 74.2% | RXF 393 renal 32.7% | SF-268 CNS 33.3% | SF-295 CNS 55.8% | SF-539 CNS 49.9% | UACC-257 melanoma 58.1% | M14 melanoma 16.9% | HCT-15 colon 57.7% | HT29 colon 12.9% | SNB-75 CNS 39.1% | SNB-19 CNS 85.1% | PC-3 prostate 77.1% | SK-MEL-5 melanoma 60.3% | UACC-62 melanoma 74.4% | LOX IMVI melanoma 23% | SK-MEL-28 melanoma 67.2%
active: DU-145 prostate 8.85%

CS(=O)(=O)c1nccc(-c2c(-c3ccc(OCCc4ccccc4)cc3)nc3sccn23)n1
inactive: DU-145 prostate 94% | K-562 leukemia 100% | MALME-3M melanoma 103% | MDA-MB-231 breast 85.2% | RXF 393 renal 92.5% | SF-268 CNS 104% | SF-295 CNS 108% | SF-539 CNS 85.5% | UACC-257 melanoma 103% | M14 melanoma 94.6% | HCT-15 colon 103% | HT29 colon 88.1% | SNB-75 CNS 89.1% | SNB-19 CNS 89.4% | U251 CNS 95.9% | PC-3 prostate 93.9% | UACC-62 melanoma 88% | LOX IMVI melanoma 92.6% | SK-MEL-28 melanoma 96.3%

CS(=O)(=O)c1nccc(-c2c(-c3cccc(O)c3)nc3sccn23)n1
inactive: DU-145 prostate 90.9% | K-562 leukemia 101% | MALME-3M melanoma 94.7% | MDA-MB-231 breast 74.4% | RXF 393 renal 85% | SF-268 CNS 98.5% | SF-295 CNS 103% | SF-539 CNS 92.4% | UACC-257 melanoma 92.9% | M14 melanoma 94% | HCT-15 colon 101% | HT29 colon 91.7% | SNB-75 CNS 70.4% | SNB-19 CNS 103% | U251 CNS 91.9% | PC-3 prostate 96.8% | UACC-62 melanoma 85.9% | LOX IMVI melanoma 91.5% | SK-MEL-28 melanoma 94%

CC(C)(C)OC(=O)CC(S(=O)(=O)c1ccccc1)S(=O)(=O)c1ccccc1
inactive: DU-145 prostate 94.2% | K-562 leukemia 43.9% | MDA-MB-231 breast 103% | RXF 393 renal 69.4% | SF-268 CNS 102% | SF-295 CNS 110% | SF-539 CNS 107% | UACC-257 melanoma 91.9% | M14 melanoma 116% | HCT-15 colon 77.9% | HT29 colon 104% | SNB-75 CNS 99.2% | SNB-19 CNS 95.2% | PC-3 prostate 101% | SK-MEL-5 melanoma 94.2% | UACC-62 melanoma 103% | LOX IMVI melanoma 94.7% | SK-MEL-28 melanoma 105%
active: MALME-3M melanoma -41.1%

Reference: PubChem BioAssay (NCI)
